Where “and” joins values, the source holds several entries; their conditions need not be identical. Equal entries are not always repeated. Out of some 360,000 compounds screened, about 17,000 (4.7%) were called active. Inconclusive results (about 5%) are left out. Shown is part of a subset that was picked to be rich in actives. Unmarked numbers belong to inactive results. Cut-off read from the data, not from the text of the source: active = activity change below about -50%; inconclusive = mostly about -30% to -49%; inactive = weaker than that.
Assay: qHTS for Inhibitors of Inflammasome Signaling: IL-1-beta AlphaLISA Primary Screen
Settings: THP-1 LPS/ATP IL-1B secretion, 16 h; at 57.5 µM, active compounds read low
Method in brief: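 THP-1 cells pretreated 1 hr with compounds (up to 57.5 uM final), then stimulated with LPS (250 ng/mL final) plus ATP (1.25 mM final); secreted IL-1B measured by AlphaLISA after 16 hr, decreased signal indicating inhibition.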
% is set by controls: 0 for no effect and ±100 for the full control effect.

| SMILES | activity change |
| --- | --- |
| Clc1ccc(Nc2ccc3ccccc3n2)cc1 | -15.6% |
| OC[C@@H]1CN(C2CCCC2)C[C@H](n2cnc3c(NC4CCC4)ncnc32)O1 | 5.5% |
| c1ccc(-c2cc3c(NCC4COc5ccccc5O4)ncnc3s2)cc1 (stereo unspecified) | -59.2% (active) |
| COc1cc(Cl)ccc1OCc1cc(C(=O)N2CC[C@@H]3CCCC[C@H]3C2)no1 | -82.6% (active) |
| Cc1cccc(N2CCN(C(=O)/C=C/c3ccco3)CC2)c1C | -12.5% |
| CCc1nc2ccc(C(=O)N(C)Cc3ccco3)cn2c1N(C)C(=O)Cc1ccccc1 | -0.908% |
| Cc1ccc(-c2ccc(C3=CC(=O)CC(C)(C)C3=O)cc2)cc1 | -18.9% |
| COc1ccc(S(=O)(=O)N(C)CC(=O)N2CCCC2)cc1 | -1.23% |
| CCCCn1c(SCC(=O)NCC2CCCO2)nc2ccc(N3CCOCC3)cc2c1=O (stereo unspecified) | -7.71% |
| CCOC(=O)N/N=C/c1cccnc1 | 33.8% |
| COc1ccc(-c2cc(NC=O)c3ncc(-c4cccc(C(=O)N(C)C)c4)n3c2)c(OC)c1 | 47.4% |
| O=C(/C=C/c1c(F)cccc1Cl)Nc1nn[nH]n1 | 19.3% |
| CCC(CO)Oc1cc(NC(=O)c2ccc(Cl)cc2)c2ncn(C(C)C)c2c1 (stereo unspecified) | -3.64% |
| CC1CN(C(=O)CCC(=O)NC2CCN(Cc3ccccc3)CC2)c2ccccc2O1 (stereo unspecified) | -3.91% |
| CCCCCCNC(=O)O[C@]12C[C@@H](C(=O)OC)[C@@H](C(=O)OC)C[C@@]1(O)CN(S(=O)(=O)c1ccc(C)cc1)C2 | 11.6% |
| O=C(NCCCN1CCOCC1)c1ccc([N+](=O)[O-])cc1[N+](=O)[O-] | 47.3% |
| N#Cc1cc([N+](=O)[O-])ccc1NCC1CCCO1 (stereo unspecified) | 16.2% |
| CC(=O)NN=C(C)c1ccc(NC(=O)C2CC2)cc1 | -22.8% |
| O=C(C(=O)N1CCN(c2ccccc2)CC1)c1ccc2c(c1)OCO2 | -2.25% |
| CCOC(=O)C1CCCN(C(=O)Cn2ncc3c(=O)oc4ccc(C)cc4c32)C1 (stereo unspecified) | 2.35% |
| C[C@]12C=CC(=O)C=C1CC[C@@H]1[C@@H]2C(=O)C[C@@]2(C)[C@H]1CC[C@]2(O)C(=O)CO | -14.3% and -7.83% |
| O=C1N=C(N2CCc3ccccc3C2)S/C1=C\c1ccc(O)cc1 | -63.2% (active) |

| SMILES | activity change |
| --- | --- |
| O=C(O)CCn1cc(/C=C/C(=O)c2ccc(Cl)cc2)c(-c2cccc(Br)c2)n1 | -96.6% (active) |
| Cc1nc(Nc2ccccc2C)c2cnn(C)c2n1 | 5.45% |
| COc1ccc(NC(=O)C2Cc3c(-c4cccc(NC(C)=O)c4)ccnc3O2)cc1OC (stereo unspecified) | -14.1% |
| CCc1nc2ccc(C(=O)N(C)CCN(C)C)cn2c1N(CC)CCOC | -19.3% |
| O=C(Nc1cccc2ccccc12)NC1CC1 | -13.6% |
| CCCC(=O)n1nc(NCc2ccc(OC)cc2)nc1NCc1ccc(OC)cc1 | 15.3% |
| CC(=O)N1CCc2c(sc(NC(=O)CCS(=O)(=O)c3ccccc3)c2C#N)C1 | inactive |
| O=C(C(Cc1ccccc1)n1cccc1)N1CCN(C2CCCCC2)CC1 (stereo unspecified) | 8.33% |
| COc1ccc(Oc2cn[nH]c2-c2ccc(OC)cc2O)cc1 | -82.8% (active) |
| O=C(CSc1c2c(nc3ccc(Cl)cc13)CCCC2)NCc1ccco1 | -92.7% (active) |
| COc1ccc(Cl)cc1NC(=O)CN(C)C(=O)c1cc2ccccc2cc1OC | 5.95% |
| CCn1c(=O)c2ccccc2n(CC(=O)N2CCCc3ccccc32)c1=O | -0.244% |
| CCN1/C(=C/C(=S)Nc2ccccc2)Sc2ccccc21 | -101% (active) |
| Cc1ccc(-c2nn(-c3ccccc3)cc2C(=O)Nc2cccc(S(=O)(=O)N3CCOCC3)c2)cc1 | -2.09% |
| COc1ccc(C(C(O)C(=O)c2c[nH]c3ccccc23)N2CCN(c3ccccc3)CC2)cc1 (stereo unspecified) | 14.4% |
| CC(C)=C1SC(N2CCN(c3ccc(C)c(Cl)c3)CC2)=NC1=O | 25.2% |
| O=C(NNC(=O)c1ccc(-c2ccccc2)cc1)Nc1ccccc1 | -8.29% |
| COc1cccc(CN(C)CC(=O)NCc2ccccc2Cl)c1OC | 1.26% |
| C[C@H]1CN([C@@H](C)CO)S(=O)(=O)c2ccc(Br)cc2O[C@H]1CN(C)C(=O)c1cnccn1 | 7.37% |
| COc1ccc(C(=O)Nc2cccc(/C=C(/CCC(=O)O)c3nc4ccccc4s3)c2)cc1 | 51.8% |
| COc1cccc(C(=O)OCC(=O)c2[nH]c(C)c(C(C)=O)c2C)c1 | 12.1% |
| Cc1ccc(NS(=O)(=O)c2ccc(C(=O)NCCCN3CCOCC3)cc2)cc1 | 6.14% |

| SMILES | activity change |
| --- | --- |
| CCN1C(=O)CS/C1=N\c1nccs1 | -5.9% |
| O=C(NC1CCCCC1)c1ccc(-c2ccc(Cl)cc2)o1 | -76.5% (active) |
| COC(=O)CSc1nnc(NC(=O)CCc2ccccc2)s1 | 12.3% |
| Cc1ccc(Cn2c(C)nc3c(c2=O)c2nc4ccccc4nc2n3Cc2ccco2)cc1 | -83.5% (active) |
| COc1ccc(OC)c(CN2C(=O)CCC2(C)c2nnnn2Cc2ccccc2)c1 (stereo unspecified) | 0% |
| CSc1ccc(CN2CCC2(C)C(=O)Nc2ccc(C)c(O)c2)cc1 (stereo unspecified) | -13.3% |
| C#CCOCCOCCOCCNc1nc(N2CCN(C(=O)[C@H](CCCCN)n3cc(CCC(=O)O)nn3)CC2)nc(N2CCN(C(=O)[C@H](CCCCN)n3cc(CC(C)O)nn3)CC2)n1 (stereo partly specified) | 3.3% |
| COC(=O)c1sccc1N/N=C(\C)c1ccc(F)c(Cl)c1 | 13.1% |
| CN(C)c1ccc(CNC(=O)CN2C(=O)COc3ccc(S(=O)(=O)N4CCCC4)cc32)cc1 | 12.9% |
| CC(C)=C1SC(N2CCN(c3cccc(C)c3)CC2)=NC1=O | -56.9% (active) |
| CCOC(=O)c1ccc(CS(=O)c2ccc(Cl)cc2)o1 (stereo unspecified) | -4.53% |
| N#C/C(=C/c1ccc(N2CCCCC2)o1)C(=O)NCCc1c[nH]c2ccccc12 | -56.8% (active) |
| CC(C)Sc1nc(N)nc2c1ncn2C1OC(CO)C(O)C1O (stereo unspecified) | 16% |
| Cc1nc(N)sc1N=Nc1c(C)n(C)n(-c2ccccc2)c1=O | 15.5% |
| CCOc1ccc(S(=O)(=O)N2CCC(C(=O)NCc3ccccn3)CC2)cc1Cl | -5.47% |
| C=C1C(=O)[C@]23C[C@H]1CCC2[C@@]1(C)C(C[C@@H]3O)[C@](C)(C(=O)O)CC[C@@H]1O (stereo partly specified) | -91.2% (active) |
| COC(=O)c1sc(-c2ccc(C(C)(C)C)cc2)cc1NC(=O)/C=C/C(=O)O | -98.5% (active) |
| O=C(Nc1ccc(N2C(=O)c3cccc4cccc(c34)C2=O)cc1)c1ccc(N2CCCCC2)c([N+](=O)[O-])c1 | -6.25% |
| O=C(C1=C[C@H](C2CC2)C[C@H](OCc2ccc(CO)cc2)O1)N1CCN(Cc2ccccc2)CC1 | -22.6% |
| O=C(/C=C/c1ccc(Cl)c([N+](=O)[O-])c1)c1ccc(O)cc1 | -99.9% (active) |
| CCOC(=O)c1ccc(COC(=O)c2cc(=O)[nH]c3ccccc23)o1 | -68.1% (active) |
| Cc1ccc(-c2csc(NC(=O)Cn3[nH]c(=O)c4ccccc4c3=O)n2)cc1 | 10.3% |

| SMILES | activity change |
| --- | --- |
| COC(=O)C[C@H]1C[C@@H]2c3cc(N(C)C)ccc3O[C@@H]2[C@H](CO)O1 | 13.8% |
| COc1ccc(OC)c(/C=C/C(=O)OCC(=O)Nc2ccc3c(c2)OCCO3)c1 | 37.8% |
| CCCCN1CC(C)(C)[C@H](CC(=O)Nc2ccc(Br)cc2)C1=O | -25.6% |
| COc1cccc(/C=N/NC(=O)CNC(=O)c2ccc(S(=O)(=O)N3CCOCC3)cc2)c1OC | -0.608% |
| CCOc1ccc(NC(=O)CN(C)C(=O)c2c(C)noc2C)cc1OCC | 2.67% |
| CC(C)Nc1ncnc2c1ncn2[C@H]1CN(Cc2ccncc2)C[C@@H](CO)O1 | 22.2% |
| Cc1cccc(C)c1NC(=O)CN(C)C(=O)CCC(=O)c1ccccc1 | -6.47% |
| COC(=O)C1C(=O)NCC1c1ccc(OC)cc1 (stereo unspecified) | 5.62% |
| N=c1oc2ccccc2cc1C(=O)NCc1ccccc1 | -22.4% |
| Cc1cc(C)cc(Oc2nc3c(C)cccn3c(=O)c2/C=C(\C#N)C(=O)NC2CCS(=O)(=O)C2)c1 (stereo unspecified) | -109% (active) |
| CC(C)(C)C(=O)c1c(N)[nH]c(C(=O)c2ccccc2)c1-c1ccc(F)cc1 | 19.8% |
| CC1CCCCN1CCCNC(=O)Cn1ncc2c([nH]c3ccccc32)c1=O (stereo unspecified) | 14.3% |
| Cc1[nH]c2ccccc2c1/C=N/NC(=O)CNC(=O)c1ccc2c(c1)OCO2 | 0% |
| CC(C)(C(=O)N1CCC1(C)C(=O)NS(=O)(=O)c1ccc(Br)cc1)c1ccccc1 (stereo unspecified) | 17% |
| COc1ccc(COC(=O)NC(C(=O)O)c2ccccc2)cc1 (stereo unspecified) | 7.03% |
| O=[N+]([O-])c1cccc(S(=O)(=O)NCc2ccccn2)c1 | 11.4% |
| O=C(Nc1ccncc1)c1ccc([N+](=O)[O-])cc1Cl | -15% |
| CCOC(=O)C1CCCN(C(=O)C2CCN(S(=O)(=O)c3ccc(Cl)c(C(F)(F)F)c3)CC2)C1 (stereo unspecified) | 16.1% |
| CSc1cccc(NC(=S)N(Cc2ccccc2)Cc2ccccn2)c1 | -6.44% |
| COc1ccc(C2CC(c3cccs3)=Nc3ccccc3S2)cc1OC (stereo unspecified) | -56.2% (active) |
